Reference: PubChem BioAssay AID1159580 (chemical genetic matrix, 2015)
Hit rate of the full screen: of about 5,500 compounds, about 2,000 (36%) were called active. Another 18% or so got no clear call; they are omitted. Cut-off read from the data, not from the text of the source: active = normalized growth mostly below about 0.91 (no sharp cut-off); inconclusive = no clear call, values can overlap the other calls; inactive = mostly above about 0.92. Some of the results follow.

Test: chemical genetic growth profiling, strain panel (AID 1159580);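 note: tested at 20 µM; growth read once vehicle control cultures reached saturation at 30 °C; 1 = growth at the plate median or of vehicle wells; lower values mean less growth of the strain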
Settings: growth OD

Measured: normalized growth

NC(=O)c1ncn([C@@H]2O[C@H](CO)[C@@H](O)[C@H]2O)c1O
inactive: S. cerevisiae deletion strains, locus YAL013W, strain DEP1, active compounds read low 1 | S. cerevisiae deletion strains, locus YBR021W, strain FUR4, active compounds read low 1.02 | S. cerevisiae deletion strains, locus YBR229C, strain ROT2, active compounds read low 1.01 | S. cerevisiae deletion strains, locus YCL029C, strain bik1, active compounds read low 1.01 | S. cerevisiae deletion strains, locus YDL035C, strain GPR1, active compounds read low 1.02 | S. cerevisiae deletion strains, locus YDL074C, strain BRE1, active compounds read low 0.978 | S. cerevisiae deletion strains, locus YDL101C, strain DUN1, active compounds read low 1 | S. cerevisiae deletion strains, locus YDL134C, strain PPH21, active compounds read low 1 | S. cerevisiae deletion strains, locus YDL185W, strain tfp1, active compounds read low 1.01 | S. cerevisiae deletion strains, locus YDL192W, strain arf1, active compounds read low 1.01 | S. cerevisiae deletion strains, locus YDR101C, strain arx1, active compounds read low 1.01 | S. cerevisiae deletion strains, locus YDR150W, strain NUM1, active compounds read low 0.997 | S. cerevisiae deletion strains, locus YDR162C, strain NBP2, active compounds read low 0.983 | S. cerevisiae deletion strains, locus YDR318W, strain mcm21, active compounds read low 1.03 | S. cerevisiae deletion strains, locus YDR388W, active compounds read low 1 | S. cerevisiae deletion strains, locus YDR502C, strain sam2, active compounds read low 0.999 | S. cerevisiae deletion strains, locus YEL061C, strain CIN8, active compounds read low 1 | S. cerevisiae deletion strains, locus YER110C, active compounds read low 1.01 | S. cerevisiae deletion strains, locus YER155C, strain BEM2, active compounds read low 1 | S. cerevisiae deletion strains, locus YER167W, strain BCK2, active compounds read low 1.03 | S. cerevisiae deletion strains, locus YGL078C, strain dbp3, active compounds read low 0.984 | S. cerevisiae deletion strains, locus YGL086W, strain mad1, active compounds read low 1.02 | S. cerevisiae deletion strains, locus YGL248W, strain PDE1, active compounds read low 1.01 | S. cerevisiae deletion strains, locus YGR078C, strain PAC10, active compounds read low 1 | S. cerevisiae deletion strains, locus YGR135W, strain pre9, active compounds read low 0.988 | S. cerevisiae deletion strains, locus YGR229C, strain SMI1, active compounds read low 0.981 | S. cerevisiae deletion strains, locus YGR252W, strain gcn5, active compounds read low 1.01 | S. cerevisiae deletion strains, locus YHR030C, strain SLT2, active compounds read low 1.01 | S. cerevisiae deletion strains, locus YHR079C, strain IRE1 (second series), active compounds read low 1.02 | S. cerevisiae deletion strains, locus YHR094C, strain hxt1, active compounds read low 1.01 | S. cerevisiae deletion strains, locus YHR129C, strain ARP1, active compounds read low 1.01 | S. cerevisiae deletion strains, locus YHR200W, strain rpn10, active compounds read low 1.01 | S. cerevisiae deletion strains, locus YIL066C, strain RNR3, active compounds read low 1.01 | S. cerevisiae deletion strains, locus YIL073C, strain SPO22, active compounds read low 1.07 | S. cerevisiae deletion strains, locus YIL125W, strain kgd1, active compounds read low 1 | S. cerevisiae deletion strains, locus YIR030C, strain dcg1, active compounds read low 1.02 | S. cerevisiae deletion strains, locus YJL095W, strain BCK1, active compounds read low 0.994 | S. cerevisiae deletion strains, locus YJL134W, strain LCB3, active compounds read low 1.01 | S. cerevisiae deletion strains, locus YJL168C, strain set2, active compounds read low 1.01 | S. cerevisiae deletion strains, locus YJL187C, strain SWE1 (second series), active compounds read low 0.998 | S. cerevisiae deletion strains, locus YJR043C, strain POL32, active compounds read low 1.04 | S. cerevisiae deletion strains, locus YJR075W, strain HOC1, active compounds read low 0.974 | S. cerevisiae deletion strains, locus YKL009W, strain mrt4, active compounds read low 0.996 | S. cerevisiae deletion strains, locus YKL068W, active compounds read low 0.995 | S. cerevisiae deletion strains, locus YKL085W, strain MDH1 (second series), active compounds read low 1 | S. cerevisiae deletion strains, locus YKL085W, strain MDH1, active compounds read low 1 | S. cerevisiae deletion strains, locus YKL190W, strain CNB1, active compounds read low 1.01 | S. cerevisiae deletion strains, locus YKR001C, strain vps1, active compounds read low 1.02 | S. cerevisiae deletion strains, locus YLR039C, strain RIC1, active compounds read low 1.04 | S. cerevisiae deletion strains, locus YLR058C, strain SHM2, active compounds read low 1.01 | S. cerevisiae deletion strains, locus YLR102C, strain apc9, active compounds read low 1.02 | S. cerevisiae deletion strains, locus YLR262C, strain YPT6, active compounds read low 0.988 | S. cerevisiae deletion strains, locus YLR268W, strain sec22, active compounds read low 0.988 | S. cerevisiae deletion strains, locus YLR330W, strain CHS5, active compounds read low 1 | S. cerevisiae deletion strains, locus YLR342W, strain FKS1 (second series), active compounds read low 1.07 | S. cerevisiae deletion strains, locus YLR371W, strain rom2, active compounds read low 1.02 | S. cerevisiae deletion strains, locus YLR418C, strain cdc73, active compounds read low 0.979 | S. cerevisiae deletion strains, locus YML016C, strain PPZ1, active compounds read low 1 | S. cerevisiae deletion strains, locus YML032C, strain rad52, active compounds read low 1.03 | S. cerevisiae deletion strains, locus YML124C, strain tub3, active compounds read low 1.01 | S. cerevisiae deletion strains, locus YMR078C, strain ctf18, active compounds read low 1.02 | S. cerevisiae deletion strains, locus YMR223W, strain ubp8, active compounds read low 1.03 | S. cerevisiae deletion strains, locus YMR263W, strain SAP30, active compounds read low 0.991 | S. cerevisiae deletion strains, locus YMR307W, strain GAS1, active compounds read low 1.05 | S. cerevisiae deletion strains, locus YNL067W, strain RPL9B, active compounds read low 0.988 | S. cerevisiae deletion strains, locus YNL128W, strain TEP1, active compounds read low 0.977 | S. cerevisiae deletion strains, locus YNL153C, strain GIM3, active compounds read low 0.995 | S. cerevisiae deletion strains, locus YNL233W, strain BNI4, active compounds read low 0.99 | S. cerevisiae deletion strains, locus YNL250W, strain rad50, active compounds read low 1.01 | S. cerevisiae deletion strains, locus YNL271C, strain bni1, active compounds read low 1.01 | S. cerevisiae deletion strains, locus YNL298W, strain CLA4, active compounds read low 1.02 | S. cerevisiae deletion strains, locus YNL307C, strain MCK1, active compounds read low 1.05 | S. cerevisiae deletion strains, locus YNL322C, strain KRE1, active compounds read low 1.01 | S. cerevisiae deletion strains, locus YNR052C, strain pop2, active compounds read low 1.02 | S. cerevisiae deletion strains, locus YOL006C, strain TOP1, active compounds read low 1.06 | S. cerevisiae deletion strains, locus YOL012C, strain htz1 0.852 | S. cerevisiae deletion strains, locus YOL147C, strain pex11, active compounds read low 0.999 | S. cerevisiae deletion strains, locus YOR061W, strain CKA2, active compounds read low 1 | S. cerevisiae deletion strains, locus YOR069W, strain VPS5, active compounds read low 1.01 | S. cerevisiae deletion strains, locus YOR136W, strain idh2, active compounds read low 1.02 | S. cerevisiae deletion strains, locus YOR144C, strain elg1, active compounds read low 1 | S. cerevisiae deletion strains, locus YOR184W, strain ser1, active compounds read low 1.06 | S. cerevisiae deletion strains, locus YOR316C, strain cot1, active compounds read low 1.01 | S. cerevisiae deletion strains, locus YPL055C, strain LGE1, active compounds read low 0.946 | S. cerevisiae deletion strains, locus YPL241C, strain CIN2, active compounds read low 1 | S. cerevisiae deletion strains, locus YPR119W, strain clb2, active compounds read low 1.01 | S. cerevisiae deletion strains, locus YPR141C, strain kar3, active compounds read low 1.01 | S. cerevisiae deletion strains, locus YPR163C, strain tif3, active compounds read low 1.01 | S. cerevisiae deletion strains, locus YPR167C, strain met16, active compounds read low 1.01 | S. cerevisiae deletion strains, strain wtn01, active compounds read low 0.997 | S. cerevisiae strains, strain wild type, active compounds read low 1.02
